Results reported in PubChem BioAssay AID1053173 (Broad Institute, 2014).
Among all 1,500 compounds or so, about 390 (26%) were called active. No rule for the calls is given here. These entries were drawn from the full list. Potency and affinity values are given separately.

Molecular target: Histone-lysine N-methyltransferase NSD2 (Homo sapiens) (UniProt O96028)
Test: blockers of NSD2 H4 peptide methylation – biochemical, AlphaScreen, cherry-picked samples, dose response (AID 1053173)
Settings: 120 min; series mostly up to 10 µM

Histone-lysine N-methyltransferase NSD2 (Homo sapiens), sequence (O96028 whole entry, looked up): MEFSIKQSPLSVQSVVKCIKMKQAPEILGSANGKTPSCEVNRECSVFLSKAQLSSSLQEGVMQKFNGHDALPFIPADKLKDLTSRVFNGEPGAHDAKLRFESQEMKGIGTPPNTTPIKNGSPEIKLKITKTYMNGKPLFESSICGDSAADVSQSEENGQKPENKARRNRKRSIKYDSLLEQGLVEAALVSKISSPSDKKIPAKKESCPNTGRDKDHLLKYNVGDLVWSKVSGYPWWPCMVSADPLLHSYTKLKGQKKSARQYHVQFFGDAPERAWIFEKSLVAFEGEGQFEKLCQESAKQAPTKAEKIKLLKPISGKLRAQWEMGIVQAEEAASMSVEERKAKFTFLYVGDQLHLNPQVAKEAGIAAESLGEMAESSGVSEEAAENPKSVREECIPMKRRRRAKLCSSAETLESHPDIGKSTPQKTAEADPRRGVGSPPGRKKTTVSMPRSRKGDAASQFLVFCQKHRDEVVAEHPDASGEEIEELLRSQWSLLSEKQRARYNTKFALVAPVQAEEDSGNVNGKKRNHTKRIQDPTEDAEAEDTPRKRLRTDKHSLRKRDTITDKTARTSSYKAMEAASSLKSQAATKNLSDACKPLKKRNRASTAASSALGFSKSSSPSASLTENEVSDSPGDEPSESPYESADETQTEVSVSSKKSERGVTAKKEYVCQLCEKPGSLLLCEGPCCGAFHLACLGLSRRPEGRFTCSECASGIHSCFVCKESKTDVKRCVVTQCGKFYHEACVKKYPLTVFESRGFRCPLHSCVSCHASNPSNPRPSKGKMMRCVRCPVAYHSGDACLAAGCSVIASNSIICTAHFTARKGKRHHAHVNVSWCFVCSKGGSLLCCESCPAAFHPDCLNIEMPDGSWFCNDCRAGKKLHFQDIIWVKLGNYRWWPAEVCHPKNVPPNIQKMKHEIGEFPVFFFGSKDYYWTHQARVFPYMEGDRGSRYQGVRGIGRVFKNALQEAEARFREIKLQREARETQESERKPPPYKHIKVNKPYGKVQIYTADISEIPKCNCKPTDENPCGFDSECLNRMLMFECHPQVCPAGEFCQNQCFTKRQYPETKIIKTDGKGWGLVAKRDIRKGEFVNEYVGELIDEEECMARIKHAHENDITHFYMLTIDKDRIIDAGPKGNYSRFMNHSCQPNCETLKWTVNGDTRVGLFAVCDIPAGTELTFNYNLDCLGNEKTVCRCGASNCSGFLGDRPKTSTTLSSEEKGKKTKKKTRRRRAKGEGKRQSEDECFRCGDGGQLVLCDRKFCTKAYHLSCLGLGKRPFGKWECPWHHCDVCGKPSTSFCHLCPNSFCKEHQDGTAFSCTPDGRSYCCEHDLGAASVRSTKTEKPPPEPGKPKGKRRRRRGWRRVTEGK

outcome, inactive:
COc1ccc(C(=O)N(Cc2cccs2)C2CCS(=O)(=O)C2)cc1 (stereo not drawn)
CCOC(=O)Nc1cc(C(=O)OC)ccc1C
Cc1cc(C(=O)COc2cccc(-n3cnnn3)c2)c(C)n1-c1ccccc1
O=C(Nc1ccc(Br)cc1)c1ccc(-n2cnnn2)cc1
O=C(C1CC1)N1CCc2[nH]c3ccccc3c2C1
C=CCn1c(N)c(C(=O)NCC2CCCO2)c2nc3ccccc3nc21 (stereo not drawn)
COc1ccccc1NC1C=CS(=O)(=O)C1 (stereo not drawn)
CC1CCCC(C)N1C(=O)COC(=O)c1ccc([N+](=O)[O-])o1 (stereo not drawn)
COc1ccccc1NC(=O)c1ccccc1NS(=O)(=O)N1CCCC1
CCN1CCc2nc3ccccc3c(C(=O)Nc3ccc(NC(C)=O)cc3)c2C1
O=C1ON=C(c2ccccc2)/C1=C/c1ccc(O)cc1
Nc1nc(Nc2ccccc2F)nc(NCCO)c1[N+](=O)[O-]
CCCCn1c(=O)[nH]c2nc3cc(N)ccc3nc2c1=O
COc1ccc(C(=O)NCc2nnc(SCC(=O)Nc3cc(C)cc(C)c3)o2)cc1OC
Cc1nnc(N/N=C/c2ccccc2O)n1N
COc1ccc(/C=N/Nc2nnc(C)n2N)cc1OC
CN(C)S(=O)(=O)c1ccc(NC(=O)CCNC(=O)c2ccco2)cc1
CC(=O)c1cccc(NC(=O)CC2CCCC2)c1
Cc1nc2ccc(S(=O)(=O)N3CCCCC3)cc2s1
CC(=O)NCCN1C(=O)C2C3c4ccccc4C(c4ccccc43)C2C1=O (stereo not drawn)
CCOC(=O)c1sc2nc(C)nc(NC3CCC(O)CC3)c2c1C (stereo not drawn)
CCCCC(=O)OCc1cn(-c2ccc(Cl)cc2)nn1
Cc1cccc(NC(=O)C2CCN(C(=O)NCc3ccccc3)CC2)c1C
CN1C(=O)C(CCC(=O)O)NC1=S (stereo not drawn)
Cc1cccc(NC(=O)CSCC(=O)NCc2cccc(C(F)(F)F)c2)c1
O=C(O)c1cc(-c2ccco2)nn1-c1ccc(Cl)cc1
O=C(NCCCO)c1ccc2nc(-c3ccco3)c(-c3ccco3)nc2c1
O=C1CCN(Cc2ccccc2)N1
COc1ccc2c(c1)Cc1sc(NC(=O)c3cccs3)nc1-2
COc1ccc(C(=O)OCC(=O)Nc2c(C)n(C)n(-c3ccccc3)c2=O)cc1
O=Nc1ccc(O)c2ncccc12
Cc1ccc(C#N)c(SCc2ccccc2F)n1
O=c1[nH]c(NCCO)c(N=Cc2ccccc2)c(=O)[nH]1
COc1ccc(C2CCc3cc4c(cc3C2=NOC(C)=O)OCO4)cc1OC (stereo not drawn)
Cc1cc(C)n(CC(O)COc2c(C)cccc2C)n1 (stereo not drawn)
O=C(CN1CCOCC1)NCCNC(=O)CN1CCOCC1
CCNC(=O)C1(C)CCCN(C(=O)c2ccc3ccccc3n2)C1 (stereo not drawn)
NC(=O)COC(=O)c1ccc(Cl)c(S(=O)(=O)N2CCN(c3ccc(F)cc3)CC2)c1
Cc1ccc(CC(=O)Nc2nncs2)cc1
COc1cc(NC(=O)c2ccccc2)c(OC)cc1NC(=O)CSc1[nH]c(=O)cc(C)c1C#N
CCc1sc(C(=O)Nc2nc(C)cs2)cc1C
Cc1ccc2cccc(OCc3ccc(Br)cc3)c2n1
CC(Nc1ccc2ccccc2c1)C(=O)N/N=C/c1ccncc1 (stereo not drawn)
Cc1sc2nc[nH]c(=S)c2c1-c1ccccc1
O=c1[nH]nc(Br)c(=O)n1C(c1ccccc1)c1ccccc1
O=C(CSc1nccn1-c1ccc(F)cc1)NCc1ccc(F)cc1
Cc1cccc2c(=O)c(C(=O)NCc3ccc(F)cc3)c[nH]c12
CN(Cc1nc2ccccc2c(=O)[nH]1)C(=O)c1cc2c(s1)CCCCC2
O=C(O)COc1ccccc1/C=N/Nc1ccc(S(=O)(=O)Nc2ccc(Cl)cc2)cc1[N+](=O)[O-]
O=C(Nc1ccccc1C(=O)O)c1cncc(Br)c1
O=C(NNC(=S)Nc1ccccc1)c1ccco1
O=C(/C=C/c1ccco1)N(c1ccccn1)c1ccccn1
Cc1cc(NS(=O)(=O)c2ccc(NC(=O)CSc3nnc(-c4ccncc4)n3Cc3ccco3)cc2)nc(C)n1
COc1ccc(CCC(=O)Nc2ccc(S(=O)(=O)Nc3nccc(C)n3)cc2)cc1
Cn1c(N)c(C#N)c2c(c1=S)CSC(C)(C)C2
CCN(C(=O)/C=C/c1ccc2c(c1)OCO2)c1ccccc1
CC(=O)Nc1ccc(S(=O)(=O)NCCSCc2c(Cl)cccc2Cl)cc1
NS(=O)(=O)c1ccc(N/N=C/c2ccc(O)c(O)c2O)c([N+](=O)[O-])c1
C=CCn1c(NS(=O)(=O)c2ccccc2)c(S(=O)(=O)c2ccc(C)cc2)c2nc3ccccc3nc21
CCOC(=O)c1nnn(-c2nonc2OC)c1-c1ccccc1
N#Cc1c(N)n(-c2ccc(C(=O)O)cc2)c2nc3ccccc3nc12
CCCCn1c(NS(=O)(=O)c2ccccc2)c(S(=O)(=O)c2ccc(C)cc2)c2nc3ccccc3nc21
N#Cc1c2nc3ccccc3nc2n2cc(NC(=O)c3ccc(F)cc3)ccc12
CCCCn1c(Cn2nc(C(=O)O)c3ccccc3c2=O)nc2cc(S(N)(=O)=O)ccc21
COc1ccccc1N1CCN(C2CCN(C(=O)c3cccc(F)c3)CC2)CC1
Cc1cccc(NCCNc2cccc(C)c2)c1
COc1cnc(-c2ccccn2)nc1Oc1cccc(C(F)(F)F)c1
COc1cccc(CNC(=O)CSc2nnc3c(n2)[nH]c2ccccc23)c1
CCOc1ccc(S(=O)(=O)N2CCCC(C(=O)NCCN3CCOCC3)C2)cc1Cl (stereo not drawn)
CNC(=O)COC(=O)/C=C/c1cccs1
Cc1ccc(S(=O)(=O)N2CCC(NC(=O)c3cccnc3)CC2)cc1Cl
COc1cccc(C(C(=O)NC2CCCC2)N(C(=O)c2csnn2)C2CC2)c1 (stereo not drawn)
CCc1c(C)nc2ncnn2c1Nc1ccc(C)cc1
